In the supplement of paper PMC10600219 one finds cell viability data, which are given here for 49 compounds.

Molecules are shown by their SMILES. Where a name gives a salt, the structure may show the parent alone. In all, about 2,800 compounds were measured (“cell viability relative to vehicle”: median about 1.1, lowest 2% from about 0.19 on). Shown is part of a subset that was picked to be rich in the lowest values.

In this experiment the test system is NCI-H2228 parental. The experiment in a line: cell viability relative to vehicle (fraction of vehicle); NCI-H2228 is an ALK-positive lung cancer line and DTP means drug-tolerant persister; higher = less growth inhibition. As to conditions: 100 nM; treatment time 6 days. Put shortly: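 Values give cell viability as a fraction of vehicle-treated cells. Parental and drug-tolerant persister NCI-H2228 cells (persisters made with 1000 nM of a targeted drug for 13 days) were exposed in 384-well plates to the 3114-agent TargetMol anti-cancer compound library at 100 nM, with DMSO as vehicle. ATP was then read after 6 days by the CellTiter-Glo 3D Cell Viability Assay.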
Regarding `FC(F)(F)c1ccccc1-c1nc(NCc2cccs2)c2ccccc2n1`, the cell viability was 1.04.
Under `CC(CCc1ccccn1)(CCc1ccccn1)C(=O)c1ccccc1` [JAK2 Inhibitor V] stands 1.08; under `COc1cc2ncnc(Nc3ccc(Oc4ccccc4)cc3C)c2cc1OC`, 0.96; under `CCc1ccc(-c2nc(CSCC(=O)NCCc3ccccc3)c(C)o2)cc1`, 1.1.
Under `COc1cc(N(C)C)cc(CN(C)CCc2ccc([N+](=O)[O-])cc2)c1O` [CDC25 Phosphatase Inhibitor I] stands 1.05.
In the case of `O=C(O[C@@H]1Cc2c(O)cc(O)cc2O[C@H]1c1cc(O)c(O)c(O)c1)c1cc(O)c(O)c(O)c1` [(-)-Gallocatechin gallate] it was 1.07; in that of `O=C1NCCSc2c1sc1ccc(O)cc21`, 1.05.
As to `Cc1csc(-c2nnc(Nc3ccc(Oc4ncccc4-c4ccnc(N)n4)cc3)c3ccccc23)c1`, the cell viability was 0.143.
In the case of `C[C@@H]1CCCCCCCCCCCCC(=O)C1` [Muscone] it was 1.13.
Take `CC(=O)NC(Cc1ccccc1)C(=O)O` (centres undefined) [Afalanine]: the cell viability is 1.04.
Under `CC(NC(=O)C(Cc1ccccc1)NC(=O)OCc1ccccc1)C(=O)CF` (centres undefined) stands 1.1; under `COC[C@H](NC(=O)c1cnc(C)s1)C(=O)N[C@@H](COC)C(=O)N[C@@H](Cc1ccccc1)C(=O)[C@@]1(C)CO1` [Oprozomib], 0.176; under `Cn1c(=O)c(Oc2ccc(F)cc2F)cc2cnc(NC(CCO)CCO)nc21` [Pamapimod], 1.05.
Under `C[C@@H]1CC[C@@]2(NC1)O[C@H]1C[C@H]3[C@@H]4CC=C5C[C@@H](O[C@@H]6O[C@H](CO)[C@H](O)[C@H](O[C@@H]7O[C@H](CO)[C@@H](O)[C@H](O)[C@H]7O)[C@H]6O[C@@H]6O[C@@H](C)[C@H](O)[C@@H](O)[C@H]6O)CC[C@]5(C)[C@H]4CC[C@]3(C)[C@H]1[C@@H]2C` [Solasonine] stands 1.1; under `Cn1cc(-c2cc3c(N4CCN(c5ncc([C@@](C)(N)c6ccc(F)cc6)cn5)CC4)ncnn3c2)cn1` [Avapritinib], 0.846.
Turning to `C[C@H](NC(=O)CNC(=O)c1cccc(Cl)c1)c1ccccc1`, the cell viability was found to be 1.09.
In the case of `CCCC(C)NC(=O)c1ccc(Cl)c(Cl)c1` (centres undefined) it was 1.06; in that of `CC(C)C[C@H](NC(=O)CNC(=O)c1cc(Cl)ccc1Cl)B1OC(=O)C(CC(=O)O)(CC(=O)O)O1`, 0.106.
In the case of `CC(C)C[C@H](NC(=O)CNC(=O)c1cc(Cl)ccc1Cl)B(O)O` [Ixazomib] it was 0.121; in that of `CCNC(=O)Nc1ccc(-c2nc(N3CCOC[C@@H]3C)c3c(n2)C(C)(C)S(=O)(=O)C3)cc1`, 0.547; in that of `CCn1nc(C2CCN(C(=O)CCO)CC2)nc1-c1cnc(N)c(-c2nnc(C(C)(C)C)o2)n1`, 1.04.
Consider `COc1cc(OCc2cccc(-c3ccccc3)c2C)cc(OC)c1CN1CCCC[C@H]1C(=O)O` [PD-1/PD-L1 inhibitor 1], for which the cell viability turned out to be 1.09.
With `Nc1n[nH]c2cc(-c3ccc(=O)n(Cc4cccc(Cl)c4)c3)ccc12`, the cell viability is 1.
In the case of `Cc1cc(-n2cccc2)c(S(C)(=O)=O)cc1C(=O)N=C(N)N` [Eniporide] it was 1.24.
In the case of `Nc1nccc(Oc2ccc3c(C(=O)Nc4cccc(C(F)(F)F)c4)cccc3c2)n1` it was 1.15; in that of `C=C1CCC[C@]2(C)C[C@]3(O)OC(=O)C(C)=C3C[C@@H]12` [Atractylenolide III], 1.1; in that of `COc1nccnc1NS(=O)(=O)c1ccc(NC(=O)/C=C/c2ccc([N+](=O)[O-])s2)cc1` [Necrosulfonamide], 1.13.
`O=C(COCC(=O)N1CCN(C(c2ccccc2)c2ccccc2)CC1)Nc1ccc(Cl)cc1C(=O)O` [TM5275 sodium]: the cell viability was found to be 0.996.
Under `NCCC(=O)O` [beta-Alanine] stands 1.24; under `CC(C)S(=O)(=O)c1ccc2nccc(Nc3ccc4scnc4c3)c2c1`, 1.08; under `Nc1nc(=O)c2c([nH]1)NC[C@H](CNc1ccc(C(=O)N[C@@H](CCC(=O)O)C(=O)O)cc1)N2C=O` [Calcium Levofolinate], 1.15.
In the case of `Nc1nc2[nH]cc(CCc3ccc(C(=O)N[C@@H](CCC(=O)O)C(=O)O)cc3)c2c(=O)[nH]1` [Pemetrexed Disodium Hydrate] it was 0.187; in that of `Cc1ccc2nc(N)[nH]c(=O)c2c1Sc1ccncc1` [Nolatrexed], 1.04; in that of `COc1c2c(cc3c1-c1c(cc4c(c1OC)OCO4)C[C@H](C)[C@H](C)C3)OCO2` [Schisandrin C], 0.951.
For `N#CC(=Cc1cc(Cl)cc(Cl)c1)c1cccnc1`, the cell viability came to 1.14.
Under `CCN(CC)CCOc1ccc(Nc2nc(-c3ccccc3NC(=O)CCN3CCN(C)CC3)nc3ccccc23)cc1` stands 1.15; under `CC(C)Oc1ccc(C(=O)N[C@H](CNC(=O)CN(C)C)Cc2ccc(-c3cn4cccc([C@H](C)O)c4n3)cc2)cc1Cl`, 0.15; under `COc1ccc(-c2cc(=O)c3c(O)cc(O[C@@H]4O[C@H](CO[C@@H]5O[C@@H](C)[C@H](O)[C@@H](O)[C@H]5O)[C@@H](O)[C@H](O)[C@H]4O)cc3o2)cc1` [Linarin], 1.02.
With `NC(=O)c1[nH]cnc1N` [4-Amino-5-imidazolecarboxamide], the cell viability turned out to be 1.23.
Under `CCn1cc(-c2cccc(C(F)(F)F)c2)c2sc(C(=N)NC3CCS(=O)(=O)CC3)cc2c1=O` stands 1.1; under `CC(C)c1nc(CN(C)C(=O)N[C@@H](CCN2CCOCC2)C(=O)N[C@H](CC[C@H](Cc2ccccc2)NC(=O)OCc2cncs2)Cc2ccccc2)cs1` [Cobicistat], 1.14.
Under `COc1ccc(C[C@H](NC(=O)[C@H](C)NC(=O)CN2CCOCC2)C(=O)N[C@@H](Cc2ccccc2)C(=O)C2(C)CO2)cc1` (stereo in doubt) stands 0.878; under `CC(C)C[C@H](NC(=O)[C@H](CCc1ccccc1)NC(=O)CN1CCOCC1)C(=O)N[C@@H](Cc1ccccc1)C(=O)N[C@@H](CC(C)C)C(=O)[C@@]1(C)CO1` [Carfilzomib], 0.0349.
In the case of `CC(=O)OC(CC(C)C1=C2C[C@H](O)C3[C@@]4(C)CCC(=O)C(C)(C)C4CC[C@]3(C)[C@@]2(C)CC1)C1OC1(C)C` (some centres undefined) [Alisol B 23-acetate] it was 0.99; in that of `CC(C)C[C@H](NC(=O)[C@@H](O)[C@H](N)Cc1ccccc1)C(=O)O` [Bestatin hydrochloride], 1.16.
Turning to `CC(C)C[C@H](NC(=O)[C@@H](O)[C@H](N)Cc1ccccc1)C(=O)O` [Ubenimex], the cell viability amounted to 1.08.
Take `CNC(=O)[C@H](Cc1ccccc1)NC(=O)[C@H](CC(C)C)[C@H](CSc1cccs1)C(=O)NO` [Batimastat]: the cell viability is 1.08.
In the case of `CC(C)C[C@H](NC(=O)[C@@H](NC(=O)c1cccc(-c2ccccc2)n1)[C@@H](C)O)B(O)O` [Delanzomib] it was 0.096.
In the case of `CC(C)C[C@H](NC(=O)[C@H](Cc1ccccc1)NC(=O)c1cnccn1)B(O)O` [Bortezomib] it was 0.067.
